# Screening data (PubChem BioAssay)
# An excerpt weighted towards active compounds, which were near 22% of everything screened.
# LmPK inhibitor = blocks Leishmania mexicana pyruvate kinase activity. Q27686. purified LmPK, Kinase-Glo ATP luminescence, 1 h. Potency, µM (highest dose often 57.5 µM), usual class: inhibitors. actives 0.37% (n = 290,000). AID 1721
# Target sequence (Q27686 whole entry, looked up): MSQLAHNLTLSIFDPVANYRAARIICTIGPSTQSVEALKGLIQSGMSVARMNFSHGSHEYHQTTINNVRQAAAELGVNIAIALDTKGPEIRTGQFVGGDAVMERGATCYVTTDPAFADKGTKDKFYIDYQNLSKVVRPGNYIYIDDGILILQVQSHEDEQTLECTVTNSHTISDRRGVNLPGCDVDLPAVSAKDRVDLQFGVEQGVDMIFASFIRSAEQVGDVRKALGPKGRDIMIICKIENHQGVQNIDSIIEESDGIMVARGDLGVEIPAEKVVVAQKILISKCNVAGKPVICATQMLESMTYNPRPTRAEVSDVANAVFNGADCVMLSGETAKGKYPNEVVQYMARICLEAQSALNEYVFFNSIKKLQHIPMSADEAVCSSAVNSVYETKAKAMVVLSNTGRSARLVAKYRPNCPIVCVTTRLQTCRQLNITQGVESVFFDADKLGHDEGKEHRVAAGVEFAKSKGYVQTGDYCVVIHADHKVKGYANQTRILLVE
#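 In 50 mM imidazole pH 7.2 with 7 mM MgCl2, LmPK (0.1 nM) turned over PEP (0.5 mM) and ADP (0.1 mM) for 1 h at room temperature. Luciferase read-out of ATP.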
# CHX counter-1 = counter-screen for Shiga toxin inhibitors: cycloheximide protein synthesis inhibition; cell reporter, cycloheximide protein synthesis inhibition counterscreen; max response, %; actives 12% (n = 300,000); AID 2314; in the data active = max response mostly above about 13%, no sharp cut-off; inactive = mostly below about 14%; note: read at 38.3 µM for the half of the compounds with a filed dose
# Pf growth 48h = inhibits P. falciparum growth in the first generation, 48 h; P. falciparum luciferase growth in erythrocytes, 48 h; Potency, µM (highest dose often 28.7 µM), most hits filed as inhibitors; actives 5.9% (n = 310,000)
#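 Parasite viability was followed by luminescence of a genomically integrated firefly luciferase. Cultures held 0.1% parasitemia at 2% hematocrit (final), incubated under 5% CO2 at 37 C.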
# Pf growth 96h = inhibits malaria parasite growth, 96 h; P. falciparum luciferase reporter growth, 96 h; Potency, µM (top dose mostly 28.7 µM), hits mostly inhibitors; actives 6.9% (n = 320,000); AID 504834
#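 Cell-based qHTS: luciferase-tagged P. falciparum in erythrocytes (2% hematocrit, 0.05% parasitemia final) incubated with compounds for 96 hours, 37 C, 5% CO2; luciferase detection reagent then added and luminescence measured.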
# Shiga toxin inh = blocks Shiga toxin action in Vero cells; Vero cells, Shiga toxin protein synthesis inhibition reporter; inhibition, % at 38.7 µM; actives 9.2% (n = 290,000); in the data active = inhibition mostly above about 28%, no sharp cut-off; inactive = mostly below about 43%
# CHX counter-2 = counter-screen for Shiga toxin inhibitors: cycloheximide protein synthesis block; shares compounds with Shiga toxin inh; Cycloheximide counterscreen, protein synthesis reporter, Shiga toxin assay; Potency, µM (series often up to 38.3 µM), usual class: activators; actives 3% (n = 510); calls by dose curve
# Hits are given with their value; n = inactive; u = inconclusive; x = no result shown; [ ] = dose if it differs, or a comment. Unless noted, calls come from the whole dose curve; as a rule, active = well fitted inhibition curve with a large enough effect; inconclusive = small, poorly fitted or top-dose-only effect, or another doubt; inactive = no such curve, though single readings can be large or run the other way.
SMILES,LmPK inhibitor,CHX counter-1,Pf growth 48h,Pf growth 96h,Shiga toxin inh,CHX counter-2
COc1ccc(CC2(CO)CCN(Cc3ccncc3)CC2)cc1,n,n,n,u,n,x
CCCN(CCC)CCCNC(=O)Cn1cnc2sc(C)c(S(=O)(=O)N3CCOCC3)c2c1=O,n,n,n,n,n,x
CCOC(=O)c1cnc2c(C)c(C)ccc2c1NCCN1CCOCC1,n,n,u,u,n,x
COc1ccccc1CNC(=O)Cn1cc([N+](=O)[O-])ccc1=O,n,n,n,n,50,n
Clc1cc(Cl)cc(Nc2ncnc(-n3cccc3)n2)c1,n,n,u,u,n,x
CC1(c2ccc(OC(F)F)cc2)NC(=O)N(CC(=O)Nc2ccc(N3CCCCC3)cc2)C1=O (stereo not drawn),x,x,n,n,x,x
Cc1ccc(NC(=S)c2nc3ccccc3s2)cc1,n,n,n,n,73,0.71µM
Cc1cc(NC(=O)c2cc(F)c(F)cc2Cl)no1,n,n,n,n,35,n
NNC(=O)c1ccc(NS(=O)(=O)c2ccc(Br)cc2)cc1,n,n,n,n,28,n
CCOc1ccccc1NC(=O)CCS(=O)(=O)c1cccs1,n,n,n,n,126,n
CS(=O)(=O)Nc1ccc(C2=NN(S(=O)(=O)c3ccc(F)cc3)C(c3ccco3)C2)cc1 (stereo not drawn),n,n,n,n,n,x
O=C(CCc1c[nH]c2ccccc12)NCC(=O)Nc1ccc(F)c(F)c1F,n,n,n,n,n,x
COCCCNC(=O)NC(=O)c1ccccc1,n,n,n,n,18,n
O=c1c2ccccc2nc(SCc2cccc(F)c2)n1Cc1ccco1,n,n,u,n,56,n
CN(Cc1ccco1)S(=O)(=O)c1csc(C(N)=O)c1,n,n,n,n,n,x
COc1ccc(NC(=O)CCCNC(=O)c2ccc(Cl)cc2)cc1OC,n,n,n,u,n,x
Cc1ccc(-c2[nH]ncc2/C=C(\C#N)C(=O)NC2CCCCC2)cc1,n,n,u,u,n,x
Cn1c(-[n+]2c(-c3ccccc3)cc(-c3ccccc3)cc2-c2ccccc2)nc2cc([N+](=O)[O-])ccc21,n,n,13µM,3.3µM,42,n
O=C(O)c1ccn(Cn2cnc3ccccc32)n1,n,n,n,n,27,n
O=C(COC(=O)c1ccc([N+](=O)[O-])o1)c1ccccc1,n,n,n,u,n,x
CCCc1nnc(NC(=O)CCC(=O)NC2CCCCCC2)s1,n,n,n,u,n,x
Cc1nc2ccccc2c(=O)n1NC(=O)c1ccc(Cl)c(Cl)c1,n,n,n,u,n,x
O=C(C[n+]1cc(-c2ccccc2)n2c1CCC2)OCc1ccccc1,n,n,n,u,n,x
COC(=O)c1sc(NC(=O)COc2cccc(C)c2)nc1C,n,n,n,n,28,n
COc1ccc(S(=O)(=O)N2CCCC2C(=O)n2nc(C)cc2C)cc1 (stereo not drawn),n,n,n,u,n,x
SMILES,LmPK inhibitor,CHX counter-1,Pf growth 48h,Pf growth 96h,Shiga toxin inh,CHX counter-2
COc1ccc(CCNC(=O)COC(=O)c2ccc(C)s2)cc1OC,x,x,n,u,x,x
COc1cccc(Nc2nc(NCCO)c3ccccc3n2)c1,n,n,x,n,50,n
CCOC(=O)/C(C#N)=C/Nc1ccccc1NS(=O)(=O)c1cccc(C(C)=O)c1,n,n,u,u,n,x
O=C(CCS(=O)(=O)c1cccs1)Nc1ccc(C(=O)NCc2cccs2)cc1,n,n,u,x,29,n
CC(=O)Nc1ccc(NC(=O)COC(=O)c2c3c(nc4ccccc24)CCN(Cc2ccccc2)C3)cc1,n,n,10µM,5.9µM,22,n
CN1CCN(C(=O)c2ccc(-n3cccc3)cc2)CC1,n,n,n,n,32,n
CC(=O)Nc1nc(-c2ccc3c(c2)CCN3C(=O)C2CC2)c(C)s1,n,n,n,n,n,x
COc1ccc(NC(=O)NNC(=O)c2ccc3ccccc3c2O)c(OC)c1,n,n,n,n,27,n
Cc1cc(NC(=O)c2ccc(Br)o2)ccc1NC(=O)c1ccco1,u,n,n,u,61,n
O=C(c1ccc(Cl)c(Cl)c1)N1CCC(=O)N(C(COCc2ccc(Cl)cc2)Cc2ccccc2)CC1 (stereo not drawn),n,n,u,u,n,x
Cc1nnc(N2C(=O)C(=O)/C(=C(/O)c3ccc4c(c3)OCCO4)C2c2ccc([N+](=O)[O-])cc2)s1 (stereo not drawn),n,n,n,u,44,n
O=C(Nc1cccnc1)c1ccc([N+](=O)[O-])cc1Cl,n,n,n,n,n,x
CC(=O)c1ccc(NC(=O)C(C)Sc2nnc(C3CCCCC3)o2)cc1 (stereo not drawn),n,n,n,u,47,n
CCOC(=O)c1ccc(NC(=O)Nc2ccn(C)n2)cc1,n,n,n,n,47,u
O=C(c1ccco1)N1CCN(CCCCOc2cccc3ccccc23)CC1,n,n,u,u,37,n
CS(=O)(=O)N1CCC(C(=O)Nc2ccc(Cl)c(Cl)c2)CC1,n,n,n,n,n,x
CC(C)c1ccccc1NC(=O)c1ccco1,n,n,n,n,58,u
O=C(O)c1ccc(Oc2ccc(S(=O)(=O)c3ccc(C(=O)O)c(C(=O)O)c3)cc2)cc1,n,n,n,u,n,x
O=C(Nc1ccc(NC(=O)c2ccccc2F)cc1)c1cccs1,x,x,n,n,x,x
COC(=O)c1ccc(CSCc2ccc(C(=O)OC)o2)o1,n,n,n,n,38,n
CC(C)NS(=O)(=O)c1ccc(OCC(=O)Nc2ccccc2F)cc1,n,n,n,n,34,n
COc1ccccc1-n1cnnc1SCC(=O)Nc1ccccc1,n,n,n,n,62,n
Cc1ccc(NC(=O)c2cc(S(=O)(=O)N3CCCCC3)ccc2N2CCOCC2)cc1F,n,n,12µM,x,31,n
CN(CC(=O)Nc1ccccc1C(=O)NC1CC1)Cc1cccs1,x,x,n,n,x,x
O=C(Nc1nc(N2C(=O)c3ccccc3C2=O)n(-c2ccccc2)n1)c1ccccc1,n,n,n,n,35,n
SMILES,LmPK inhibitor,CHX counter-1,Pf growth 48h,Pf growth 96h,Shiga toxin inh,CHX counter-2
O=C(Cc1ccc(F)cc1)Nc1cccc2cccnc12,n,n,n,n,36,n
Cc1nc2sccn2c(=O)c1S(=O)(=O)NCC1CCN(Cc2ccccc2Cl)CC1,n,n,n,u,n,x
COC(=O)CC(NC(=O)Nc1ccccc1F)c1ccc2c(c1)OCO2 (stereo not drawn),n,n,n,n,n,x
CCSc1nnc(NC(=O)[C@@H](NC(=O)c2cc(OC)cc(OC)c2)C(C)C)s1,n,n,n,n,n,x
CCCCOC(=O)c1ccc(N=Nc2c(C)c(C#N)c(O)[nH]c2=O)cc1,n,n,n,n,47,u
COc1ccc(CNCC(=O)Nc2sccc2C#N)cc1,n,n,n,n,52,n
O=C1C(Cl)=C(Nc2ccccc2)C(=O)c2ccccc21,n,n,n,n,69,u
